This is an account of results in ChEMBL document CHEMBL1961873, “Compounds: GSK PKIS; Assays: Nanosyn kinase panel” (2012).

The target of experiment [1] is T1, Serine/threonine-protein kinase Nek9 (Homo sapiens) (UniProt Q8TD19).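 Also: each value is a mean percent inhibition of NEK9.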
T1 sequence (whole entry): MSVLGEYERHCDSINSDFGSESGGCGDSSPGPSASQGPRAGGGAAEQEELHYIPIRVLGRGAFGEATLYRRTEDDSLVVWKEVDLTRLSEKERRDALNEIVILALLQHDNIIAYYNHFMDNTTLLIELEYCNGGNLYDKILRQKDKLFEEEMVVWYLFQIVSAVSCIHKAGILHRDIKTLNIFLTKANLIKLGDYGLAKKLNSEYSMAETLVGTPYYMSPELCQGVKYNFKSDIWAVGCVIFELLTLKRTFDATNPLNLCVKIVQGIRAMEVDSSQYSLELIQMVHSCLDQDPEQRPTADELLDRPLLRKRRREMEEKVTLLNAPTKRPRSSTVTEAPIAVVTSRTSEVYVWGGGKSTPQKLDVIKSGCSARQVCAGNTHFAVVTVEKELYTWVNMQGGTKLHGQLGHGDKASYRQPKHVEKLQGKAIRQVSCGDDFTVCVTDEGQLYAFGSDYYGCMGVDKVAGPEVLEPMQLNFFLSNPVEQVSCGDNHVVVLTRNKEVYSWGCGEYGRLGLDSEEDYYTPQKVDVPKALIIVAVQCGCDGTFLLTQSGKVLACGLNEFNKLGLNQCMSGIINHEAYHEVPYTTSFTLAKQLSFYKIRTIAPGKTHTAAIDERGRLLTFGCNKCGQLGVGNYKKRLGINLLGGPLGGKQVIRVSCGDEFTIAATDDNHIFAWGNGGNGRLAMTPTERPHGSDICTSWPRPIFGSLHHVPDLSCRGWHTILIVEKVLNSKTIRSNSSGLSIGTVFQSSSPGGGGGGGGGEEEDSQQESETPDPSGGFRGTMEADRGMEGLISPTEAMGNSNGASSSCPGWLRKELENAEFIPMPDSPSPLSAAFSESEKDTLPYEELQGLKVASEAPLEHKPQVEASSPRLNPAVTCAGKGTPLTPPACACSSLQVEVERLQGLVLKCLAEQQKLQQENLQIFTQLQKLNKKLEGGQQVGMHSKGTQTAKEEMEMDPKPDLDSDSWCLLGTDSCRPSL
The note with it: at 1 µM.

In experiment [2] the target is Serine/threonine-protein kinase PLK1 (Homo sapiens) (UniProt P53350). The settings on record: at 0.1 µM.
Experiment [3] has the same target. The note with it: at 1 µM.
Experiment [4] addresses T2, Dual specificity protein kinase TTK (Homo sapiens) (UniProt P33981).
T2 sequence (whole entry): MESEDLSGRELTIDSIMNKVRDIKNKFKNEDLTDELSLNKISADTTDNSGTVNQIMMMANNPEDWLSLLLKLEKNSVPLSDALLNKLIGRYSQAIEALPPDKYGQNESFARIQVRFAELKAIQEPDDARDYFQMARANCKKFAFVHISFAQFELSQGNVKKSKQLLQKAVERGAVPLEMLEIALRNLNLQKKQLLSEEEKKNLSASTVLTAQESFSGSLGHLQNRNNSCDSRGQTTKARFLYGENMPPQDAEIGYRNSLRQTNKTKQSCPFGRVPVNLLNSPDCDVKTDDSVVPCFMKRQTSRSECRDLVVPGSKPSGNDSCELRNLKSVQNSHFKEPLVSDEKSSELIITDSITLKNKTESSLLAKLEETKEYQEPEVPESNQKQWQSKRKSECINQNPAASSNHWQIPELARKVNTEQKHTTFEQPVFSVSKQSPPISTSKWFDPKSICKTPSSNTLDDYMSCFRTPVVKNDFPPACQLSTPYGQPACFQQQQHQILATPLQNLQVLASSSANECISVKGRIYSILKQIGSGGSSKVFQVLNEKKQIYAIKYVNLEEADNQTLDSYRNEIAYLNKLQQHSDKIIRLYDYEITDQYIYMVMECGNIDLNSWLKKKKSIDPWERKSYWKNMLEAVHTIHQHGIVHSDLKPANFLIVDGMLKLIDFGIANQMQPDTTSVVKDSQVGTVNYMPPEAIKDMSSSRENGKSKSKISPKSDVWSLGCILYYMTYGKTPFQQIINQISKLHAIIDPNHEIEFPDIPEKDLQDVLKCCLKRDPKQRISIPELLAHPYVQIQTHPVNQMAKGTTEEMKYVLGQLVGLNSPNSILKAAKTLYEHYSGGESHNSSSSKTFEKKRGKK
The settings on record: at 0.1 µM.

Experiment [5] concerns T3, Receptor-type tyrosine-protein kinase FLT3 (Homo sapiens), P36888 [D835Y].
T3 sequence (whole entry): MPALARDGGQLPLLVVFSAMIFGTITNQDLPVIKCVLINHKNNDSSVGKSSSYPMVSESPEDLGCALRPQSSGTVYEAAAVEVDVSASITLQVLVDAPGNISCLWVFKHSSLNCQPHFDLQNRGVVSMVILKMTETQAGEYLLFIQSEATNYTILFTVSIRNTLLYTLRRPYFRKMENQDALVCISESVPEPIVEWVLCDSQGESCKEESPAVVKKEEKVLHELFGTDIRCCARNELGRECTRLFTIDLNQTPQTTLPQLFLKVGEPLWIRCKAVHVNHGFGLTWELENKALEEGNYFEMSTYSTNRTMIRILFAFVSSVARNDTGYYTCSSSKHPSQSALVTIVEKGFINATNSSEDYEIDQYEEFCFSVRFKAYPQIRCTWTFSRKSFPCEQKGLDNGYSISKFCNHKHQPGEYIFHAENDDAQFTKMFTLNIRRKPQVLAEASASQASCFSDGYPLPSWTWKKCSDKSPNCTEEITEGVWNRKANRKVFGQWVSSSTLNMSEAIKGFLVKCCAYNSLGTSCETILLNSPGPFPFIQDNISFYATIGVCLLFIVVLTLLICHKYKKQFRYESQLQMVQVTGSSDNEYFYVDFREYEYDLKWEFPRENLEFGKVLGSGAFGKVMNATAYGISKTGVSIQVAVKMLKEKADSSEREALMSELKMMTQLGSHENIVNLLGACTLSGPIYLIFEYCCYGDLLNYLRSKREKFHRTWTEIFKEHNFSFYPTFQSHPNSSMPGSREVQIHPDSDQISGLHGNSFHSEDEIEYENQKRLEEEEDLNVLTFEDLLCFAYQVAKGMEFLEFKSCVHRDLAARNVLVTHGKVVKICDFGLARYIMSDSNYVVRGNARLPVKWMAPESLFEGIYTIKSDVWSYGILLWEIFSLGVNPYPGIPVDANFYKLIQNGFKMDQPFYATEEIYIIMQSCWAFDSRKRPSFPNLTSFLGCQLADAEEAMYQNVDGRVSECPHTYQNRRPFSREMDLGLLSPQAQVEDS
The settings on record: at 1 µM.

Experiment [6] has as its target Vascular endothelial growth factor receptor 3 (Homo sapiens) (UniProt P35916). The settings on record: at 0.1 µM.
Experiment [7] shares this target. The note with it: at 1 µM.
In experiment [8] the target is Macrophage colony-stimulating factor 1 receptor (Homo sapiens) (UniProt P07333). The note with it: at 0.1 µM.
Experiment [9] has the same target. The note with it: at 1 µM.
Experiment [10] addresses Tyrosine-protein kinase Fyn (Homo sapiens) (UniProt P06241). The note with it: at 0.1 µM.

Sequence of Vascular endothelial growth factor receptor 3 (Homo sapiens) (P35916 whole entry): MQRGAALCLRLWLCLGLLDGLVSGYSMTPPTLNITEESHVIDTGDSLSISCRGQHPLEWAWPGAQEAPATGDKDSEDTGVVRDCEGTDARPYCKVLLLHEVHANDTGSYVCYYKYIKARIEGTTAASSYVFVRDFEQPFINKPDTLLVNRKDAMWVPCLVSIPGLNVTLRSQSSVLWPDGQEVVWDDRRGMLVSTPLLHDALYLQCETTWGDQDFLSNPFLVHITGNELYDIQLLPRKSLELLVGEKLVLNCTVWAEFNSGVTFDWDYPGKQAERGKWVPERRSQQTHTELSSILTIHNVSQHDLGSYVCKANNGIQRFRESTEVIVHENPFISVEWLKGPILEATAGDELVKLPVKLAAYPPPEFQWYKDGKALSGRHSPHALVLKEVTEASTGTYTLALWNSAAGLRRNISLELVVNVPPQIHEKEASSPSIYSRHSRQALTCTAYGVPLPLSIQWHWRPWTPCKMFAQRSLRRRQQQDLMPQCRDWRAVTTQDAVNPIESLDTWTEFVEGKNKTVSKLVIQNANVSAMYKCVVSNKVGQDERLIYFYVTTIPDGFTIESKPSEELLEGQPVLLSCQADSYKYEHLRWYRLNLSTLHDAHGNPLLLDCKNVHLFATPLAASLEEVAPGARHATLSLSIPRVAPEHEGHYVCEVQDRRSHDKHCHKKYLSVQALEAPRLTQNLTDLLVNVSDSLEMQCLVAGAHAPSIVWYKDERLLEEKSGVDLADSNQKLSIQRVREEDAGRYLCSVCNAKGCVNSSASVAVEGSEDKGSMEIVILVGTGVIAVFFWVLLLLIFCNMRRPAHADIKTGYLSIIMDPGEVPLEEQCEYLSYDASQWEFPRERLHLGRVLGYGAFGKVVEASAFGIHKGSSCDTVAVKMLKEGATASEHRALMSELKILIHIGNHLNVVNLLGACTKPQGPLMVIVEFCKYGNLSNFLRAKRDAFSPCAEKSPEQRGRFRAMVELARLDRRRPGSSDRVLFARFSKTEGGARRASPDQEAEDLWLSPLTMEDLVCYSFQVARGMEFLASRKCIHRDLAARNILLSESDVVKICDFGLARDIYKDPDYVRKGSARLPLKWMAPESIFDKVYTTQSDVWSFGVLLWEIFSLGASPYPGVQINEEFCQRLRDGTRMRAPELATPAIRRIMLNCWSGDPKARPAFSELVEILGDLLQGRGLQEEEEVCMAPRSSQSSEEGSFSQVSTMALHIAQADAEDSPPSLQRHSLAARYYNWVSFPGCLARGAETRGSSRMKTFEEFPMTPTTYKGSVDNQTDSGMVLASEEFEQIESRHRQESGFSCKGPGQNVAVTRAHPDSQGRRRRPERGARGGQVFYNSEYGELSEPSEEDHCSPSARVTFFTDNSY
Sequence of Macrophage colony-stimulating factor 1 receptor (Homo sapiens) (P07333 whole entry): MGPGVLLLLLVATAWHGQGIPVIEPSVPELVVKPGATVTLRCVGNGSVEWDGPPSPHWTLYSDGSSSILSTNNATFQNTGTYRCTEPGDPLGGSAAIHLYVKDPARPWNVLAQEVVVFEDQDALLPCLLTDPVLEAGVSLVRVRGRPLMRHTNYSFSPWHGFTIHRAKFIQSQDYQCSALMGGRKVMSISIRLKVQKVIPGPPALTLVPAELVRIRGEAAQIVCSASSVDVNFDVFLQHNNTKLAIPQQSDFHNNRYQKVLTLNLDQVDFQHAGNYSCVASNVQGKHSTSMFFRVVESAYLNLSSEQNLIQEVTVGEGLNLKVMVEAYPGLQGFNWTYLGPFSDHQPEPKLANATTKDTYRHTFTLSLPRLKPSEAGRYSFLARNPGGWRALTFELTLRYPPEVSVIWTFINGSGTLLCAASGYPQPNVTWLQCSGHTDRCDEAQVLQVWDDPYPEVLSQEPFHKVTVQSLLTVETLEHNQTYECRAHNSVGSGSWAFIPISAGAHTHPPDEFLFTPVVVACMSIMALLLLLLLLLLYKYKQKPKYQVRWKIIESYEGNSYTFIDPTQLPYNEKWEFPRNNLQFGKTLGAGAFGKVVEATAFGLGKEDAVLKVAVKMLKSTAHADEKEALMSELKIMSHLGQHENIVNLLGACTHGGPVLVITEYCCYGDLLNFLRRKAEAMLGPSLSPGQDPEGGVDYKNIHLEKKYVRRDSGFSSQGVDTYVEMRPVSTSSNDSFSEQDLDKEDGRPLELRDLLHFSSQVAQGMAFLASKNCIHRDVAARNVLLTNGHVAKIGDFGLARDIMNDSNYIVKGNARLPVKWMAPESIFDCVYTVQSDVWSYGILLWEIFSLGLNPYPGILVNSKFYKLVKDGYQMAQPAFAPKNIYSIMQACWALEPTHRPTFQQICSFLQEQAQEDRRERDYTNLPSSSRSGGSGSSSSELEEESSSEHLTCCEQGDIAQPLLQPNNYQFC
Sequence of Serine/threonine-protein kinase PLK1 (Homo sapiens) (P53350 whole entry): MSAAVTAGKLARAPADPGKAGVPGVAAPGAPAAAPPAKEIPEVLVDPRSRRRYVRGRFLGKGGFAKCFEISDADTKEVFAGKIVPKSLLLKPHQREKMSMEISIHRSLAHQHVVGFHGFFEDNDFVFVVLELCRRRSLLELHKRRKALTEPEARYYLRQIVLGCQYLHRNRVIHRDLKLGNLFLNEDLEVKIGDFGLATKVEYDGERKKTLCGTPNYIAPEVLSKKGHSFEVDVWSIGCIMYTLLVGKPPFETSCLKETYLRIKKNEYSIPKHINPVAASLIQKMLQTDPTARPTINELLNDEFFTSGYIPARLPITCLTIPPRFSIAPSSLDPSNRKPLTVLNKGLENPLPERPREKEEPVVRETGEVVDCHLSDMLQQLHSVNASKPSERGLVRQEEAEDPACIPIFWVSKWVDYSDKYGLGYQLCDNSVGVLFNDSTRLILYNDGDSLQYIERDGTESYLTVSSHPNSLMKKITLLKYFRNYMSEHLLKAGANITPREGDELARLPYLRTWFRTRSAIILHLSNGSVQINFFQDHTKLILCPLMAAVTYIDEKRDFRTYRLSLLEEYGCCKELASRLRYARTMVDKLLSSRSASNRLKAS
Sequence of Tyrosine-protein kinase Fyn (Homo sapiens) (P06241 2-537 limits assumed): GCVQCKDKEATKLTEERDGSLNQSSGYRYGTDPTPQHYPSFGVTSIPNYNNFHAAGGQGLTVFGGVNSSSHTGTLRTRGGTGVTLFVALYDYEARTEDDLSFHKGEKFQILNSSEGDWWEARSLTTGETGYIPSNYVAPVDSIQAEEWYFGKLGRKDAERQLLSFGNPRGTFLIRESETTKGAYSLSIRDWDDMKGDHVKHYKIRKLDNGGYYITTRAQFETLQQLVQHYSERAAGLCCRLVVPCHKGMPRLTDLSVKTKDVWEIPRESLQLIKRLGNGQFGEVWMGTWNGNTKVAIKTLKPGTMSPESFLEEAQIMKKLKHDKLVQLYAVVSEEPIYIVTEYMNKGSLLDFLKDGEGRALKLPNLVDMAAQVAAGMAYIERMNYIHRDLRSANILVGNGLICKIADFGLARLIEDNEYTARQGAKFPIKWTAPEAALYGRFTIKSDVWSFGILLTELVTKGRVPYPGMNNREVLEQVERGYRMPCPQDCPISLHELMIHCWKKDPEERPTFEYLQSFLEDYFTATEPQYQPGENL

The inhibition is the relative decrease from the control value, in per cent. With `CCN(CC)S(=O)(=O)c1ccc(OC)c(Nc2ncc(-c3ccccc3)o2)c1`, the inhibition in [1] turned out to be 1.83%; in experiment [2] it was 0.06%; in experiment [3] it was 0.24%; in experiment [4], 2.04%; in experiment [5], 69.9%; in [6] it was 30.9%. Besides, the inhibition in [7] was 85.5%; in [8], 42.4%; in experiment [9] it was 84.8%; in experiment [10], 6.94%.

As to `COc1cccc(-n2ncc3c(N/N=C/c4ccc(F)cc4)ncnc32)c1`, the inhibition in [1] worked out at 6.76%; in [2], 1.91%; in experiment [3], 4.22%; in [4] it was 7.93%; in [5], 12.3%; in experiment [6], 7.04%. For the same compound, the inhibition in experiment [7] stood at 6.84%; in [8], 6.04%; in experiment [9] it was 5.69%; in experiment [10], 8.43%.

For the compound `CC(=O)NCc1cccc(C#Cc2cncnc2Nc2ccc(OCc3cccc(F)c3)c(Cl)c2)c1`, the inhibition is -3.77% in [1]; 1.79% in experiment [2]; 1.35% in experiment [3]; 8.83% in [4]; -1.12% in [5]; 2.27% in experiment [6]. Moreover, the inhibition in experiment [7] came out at 3.6%; in experiment [8], 1.13%; in experiment [9], 0.82%; in [10], 1.08%.

For the compound `Nc1ncc(-c2cccc(S(N)(=O)=O)c2)c2scc(-c3ccc(F)c(Cl)c3)c12`, the inhibition in [1] was -0.67%; in [2] it was 4.55%; in experiment [3], 2.5%; in experiment [4], 5.8%; in [5] it was -1.46%; in [6], 5.73%. Also, the inhibition was 12.6% in experiment [7], 6.9% in experiment [8], 43.7% in experiment [9] and 7.81% in experiment [10].

Take `c1ccc(COc2ccc(Nc3ncnc4ccc(-c5ccco5)cc34)cc2)cc1`: the inhibition in experiment [1] was 5.01%; in experiment [2], 1.78%; in experiment [3], 0.52%; in experiment [4], 5.13%; in experiment [5] it was -0.59%; in experiment [6], 1.83%. Also, the inhibition in experiment [7] is 0.93%; in [8], -2.64%; in [9], 0.74%; in [10], 0.27%.

Take `COc1cccc(-c2c[nH]c3c(N/N=C/c4ccncc4)ncnc23)c1`: the inhibition in [1] amounted to 5.28%; in [2] it was 2.36%; in [3], 1.97%; in experiment [4], 7.43%; in [5], 62.7%; in experiment [6], 4.35%. For the same compound, the inhibition came out at 29.5% in experiment [7], 21.6% in experiment [8], 68.6% in experiment [9] and 14.4% in experiment [10].

As for `Clc1ccc(-c2nn3ncccc3c2-c2ccnc(Nc3ccccc3)n2)cc1`, the inhibition is -3.71% in experiment [1]; -9.28% in experiment [2]; 3.17% in experiment [3]; 3.63% in [4]; -0.74% in experiment [5]; 4.99% in experiment [6]. The inhibition in experiment [7] was determined as 16.2%; in [8] it was 4.3%; in [9], 32.3%; in experiment [10], 9.12%.

Take `Cc1cccc2c1NC(=O)/C2=N\Nc1ccc(S(N)(=O)=O)cc1`: the inhibition in experiment [1] came to 3.99%; in [2], 0.77%; in [3] it was 2.15%; in [4], 1.78%; in experiment [5], 10.5%; in experiment [6], 3.59%. Also, the inhibition was -0.85% in experiment [7], 2.22% in [8], 7.87% in [9] and 2.11% in [10].
